# Laboratory results taken from PubChem BioAssay (NCI).
# Compounds without any hit were thinned out: in the full panel of roughly 83,000, 20% have a hit.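 Compound tested at a single concentration for 48 hours in 96-well plates; a percent growth value below 10 was scored as active.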 A number with no mark means an inactive call. Active and inactive are the calls of the source.
# Experiments:
# Test in all cases: NCI-60 one-dose screen, 48 h (100 = growth as untreated, 0 = no growth, -100 = all killed)
# Details in all cases: 10 µM unless noted
# [1] = test system: HCT-15 colon
# [2] = test system: HT29 colon
# [3] = test system: SNB-75 CNS
# [4] = test system: SNB-19 CNS
# [5] = test system: U251 CNS
# [6] = test system: SK-MEL-5 melanoma
# [7] = test system: UACC-62 melanoma
# [8] = test system: LOX IMVI melanoma
# [9] = test system: SK-MEL-28 melanoma
# [10] = test system: PC-3 prostate
SMILES,growth [1],growth [2],growth [3],growth [4],growth [5],growth [6],growth [7],growth [8],growth [9],growth [10]
CC(=O)OC1CCC2(C)C(CCC3C4CC=C(C(C)=O)C4(C)OC(=O)CC32)C1 (stereo unspecified),5.27% (active),-59.4% (active),95%,94.6%,54.8%,54.7%,37.8%,-19.9% (active),4.51% (active),
COc1cccc(-c2nc3occn3c2-c2ccnc(NCCCNS(=O)(=O)c3cccc(F)c3)n2)c1,83.4%,50.7%,117%,109%,111%,48.2%,45.2%,86.5%,89.5%,
C[C@H]1[C@H](C)CC[C@]2(CO)CC[C@]3(C)C(=CC[C@@H]4[C@@]5(C)Cc6c([nH]c7ccccc67)C(C)(C)[C@@H]5CC[C@]43C)[C@H]12,100%,68.1%,87.6%,80.8%,72.4%,97.5%,81.4%,79.1%,79.6%,
O=S(=O)(NCCNc1nccc(-c2c(-c3cccc(F)c3)nc3occn23)n1)c1cccc2ccccc12,41.5%,34.2%,61.4%,67.1%,59.7%,30%,45.1%,59.7%,,
Cc1cc(C)c(C=O)c(C)c1,107%,98.8%,83%,102%,101%,99.8%,108%,96.8%,110%,
O=C(N/N=C/c1ccncc1)c1ccccc1Nc1cccc(C(F)(F)F)c1,74.2%,99.3%,75.8%,72.2%,86.9%,76%,81%,70.5%,94.9%,
CN1CCN(C(=O)[C@]2(C)CC[C@]3(C)CC[C@]4(C)C(=CC(=O)[C@@H]5[C@@]6(C)CCC(=O)NC(C)(C)[C@@H]6CC[C@]54C)[C@@H]3C2)CC1,94.6%,86.9%,73.7%,97.8%,86.7%,88.8%,97.3%,84.6%,101%,
Cc1cc(NC(=O)c2cnc(N3CCN(CCOCCOCCOCCOCCC(=O)N[C@H](C(=O)N4C[C@H](O)C[C@H]4C(=O)N[C@@H](C)c4ccc(-c5scnc5C)cc4)C(C)(C)C)CC3)cn2)c2ncccc2c1,60.5%,5.72% (active),6.69% (active),27.7%,4.36% (active),-41.1% (active),-57.1% (active),,-75.1% (active),
c1cnc2nc3c(cc2c1)oc1ccccc13,101%,105%,76.6%,92%,97%,91.2%,87.1%,97.7%,111%,
N#CSCC1CC(O)(c2ccccc2)C(c2ccccc2)C(c2ccc(F)cc2)O1 (stereo unspecified),42.6%,0.506% (active),62.6%,76.8%,32.4%,57.3%,41.2%,-1.61% (active),-15.5% (active),
Cn1c(COC(=O)NCCN2CCOCC2)nc2c(N3CCOCC3)nc(-c3ccccc3)nc21,-39.4% (active),-58.1% (active),-3.92% (active),48.7%,-52.5% (active),-93.6% (active),-93.6% (active),-87.2% (active),-97.6% (active),
CS(=O)(=O)c1ccc(-c2cc(-c3nnc(SCC(=O)Nc4ccc(C(=O)/C=C/c5ccc(Cl)cc5)cc4)n3-c3ccccc3)c3ccccc3n2)cc1,96.4%,106%,72.3%,85.2%,90.9%,95.7%,80.2%,92.2%,103%,
Cc1ccc(C2CC(c3cccc(Nc4ccncc4)c3)=NN2c2ccc(Cl)cc2)cc1 (stereo unspecified),-88.2% (active),-58% (active),-89.9% (active),-90.2% (active),-52.2% (active),-93% (active),-98.3% (active),-96.5% (active),-97.7% (active),
CN1CCN(c2cc(F)c(NC3=C(Cl)C(=O)c4ncccc4C3=O)c(F)c2)CC1,-8.53% (active),11.2%,38%,96.3%,-9.88% (active),-91.7% (active),-45.6% (active),-70.3% (active),-55.1% (active),
CS(=O)(=O)Nc1cc(-c2ccc3ncnc(Nc4ccc5[nH]ncc5c4)c3c2)cnc1Cl,79.4%,80.9%,15.5%,68.7%,,81%,58.9%,66.2%,50.8%,
CCCCCCCCOc1ccc(/C=N/Nc2cc(C)nc3ccc(Cl)cc23)cc1,-82.3% (active),-55.9% (active),52.2%,9.5% (active),,96%,91.2%,-90.7% (active),64.3%,-62.9% (active)
O=C(Nc1cccc(Cl)c1)Oc1c(Br)c(Br)c(Br)c(Br)c1Br,98.2%,91.8%,90%,101%,,75.2%,82.1%,88.6%,93.1%,59.5%
COc1ccc(CNCCN2C(=O)c3ccc4c5c(ccc(c35)C2=O)C(=O)N(CCNCc2ccc(OC)cc2)C4=O)cc1,-68.1% (active),-55.3% (active),-95.7% (active),-90.9% (active),,-99.6% (active),-84.4% (active),-74.7% (active),-96.2% (active),-76% (active)
CCCCc1ccc(Nc2nnc(SCC(=O)NC(=O)NCC)s2)cc1,99.9%,103%,83%,119%,,103%,78.2%,,105%,91%
O=C1Nc2cc(-c3ccncc3)ccc2/C1=C/c1ccc[nH]1,72.3%,88.8%,89.3%,97%,,77.9%,111%,98.8%,69.6%,
C(=C\c1n(Cc2ccc3ccccc3c2)c(-c2ccccc2)c(-c2ccccc2)[n+]1Cc1ccc2ccccc2c1)/c1ccccc1,-81.2% (active),-63.5% (active),-99.9% (active),-93.7% (active),,-99.1% (active),-89.9% (active),-96% (active),-80.8% (active),-81.2% (active)
FC(F)(F)c1cccc(Oc2ccc(Nc3ncnc4ccc(OCCCN5CCOCC5)cc34)cc2Cl)c1,-40.4% (active),5% (active),75.2%,61.1%,,59.2%,76.1%,-36% (active),21.3%,49.1%
Fc1cc(C2=NNC(c3ccc[nH]3)C2)ccc1-n1ccc(C(F)(F)F)n1 (stereo unspecified),94.1%,92.9%,87.7%,91.2%,,98%,81.3%,94.2%,104%,72.3%
CCCCCCNC(=O)Oc1ccc(/C(=C(/CC)Cc2ccccc2)c2ccc(OCCN(CC)CC)cc2)cc1,5.48% (active),-24.3% (active),78.8%,69.2%,,51.2%,87.6%,80.1%,80.8%,51.6%
CN(C)C(C(N)=O)c1ccc(Cl)cc1 (stereo unspecified),108%,104%,93.6%,99.9%,,101%,90.8%,95.7%,101%,95.1%
C#CCNC(=O)[C@H](Cc1ccccc1)NC(=O)[C@]12CC[C@@H](C(=C)C)[C@@H]1[C@H]1CC[C@@H]3[C@@]4(C)Cc5c([nH]c6ccccc56)C(C)(C)[C@@H]4CC[C@@]3(C)[C@]1(C)CC2,101%,88.8%,92.9%,90.9%,,102%,93.2%,97.4%,102%,77.8%

SMILES,growth [1],growth [2],growth [3],growth [4],growth [5],growth [6],growth [7],growth [8],growth [9],growth [10]
Cc1ccccc1-c1cc(Cc2ccc(F)cc2)c(=O)[nH]n1,110%,117%,101%,88.2%,,98.3%,99.6%,98.9%,118%,116%
COc1ccc(OC)c(/C=C/[C@H]2O[C@@H](C)[C@H](O)[C@@H]2O)c1,103%,104%,90.2%,99.4%,,103%,100%,99.8%,102%,106%
Nc1c(C(=O)Nc2cccc3ccncc23)sc2nc3c(cc12)C(=O)CCC3,35.1%,18.2%,9.48% (active),32.9%,,3.47% (active),28.9%,46.2%,55.8%,52.9%
O=c1nc2n(nc1/C=C/c1ccco1)CC(c1ccc(Cl)cc1)=NN2,135%,109%,91.6%,96.5%,,99.9%,97.6%,113%,120%,97.6%
O=C(Nc1cccc(Cl)c1)c1cc(Cl)ccc1O,12%,15.5%,-26.8% (active),15.9%,,-54.4% (active),0.352% (active),-32.5% (active),10.1%,-4.48% (active)
CC1(C)NCCC[C@]2(C)[C@H]3CC=C4[C@@H]5C[C@@](C)(CO)CC[C@]5(C)CC[C@@]4(C)[C@]3(C)CC[C@@H]12,29.9%,5.18% (active),98.9%,61.6%,,50.7%,73.6%,45.2%,68.2%,35.1%
C#CC(=O)Nc1cccc(Nc2nc3c(c(NCc4ccccc4)n2)CCCC3)c1,-64.8% (active),-29.1% (active),-29.3% (active),-79.4% (active),,-89.2% (active),-77.9% (active),-87.2% (active),-84.6% (active),-66.2% (active)
O=C(Nc1ccc2cc3ccc(NC(=O)N4CCCCCC4)cc3nc2c1)N1CCCCCC1,-47.4% (active),-36.2% (active),-88.4% (active),1.3% (active),,-94.4% (active),-66.6% (active),-85% (active),-82.1% (active),5.93% (active)
COc1ccc(Nn2c(SCC(=O)Nc3nc(-c4ccc(Cl)cc4)cs3)nc(C)c2C)cc1,59.8%,30.1%,45.8%,79.2%,,-21.5% (active),49.5%,38.9%,86.8%,35.7%
Cc1ccc(/C=C/C(=O)c2ccc(N)cc2)c(C)c1,18.6%,60.9%,97.8%,85.7%,,96%,86.8%,-91.5% (active),105%,91.6%
Cc1cccc(Oc2ccc(Nc3ncnc4ccc(NC(=O)CN(C)C)cc34)cc2Cl)c1,-40.9% (active),3.23% (active),66.4%,59.9%,,39.9%,102%,-78.1% (active),48.1%,40.7%
COc1cc2nc(-c3ccc(C(F)(F)F)cc3)cc(OCCN3CCCC3)c2cc1OC,67.3%,66.4%,71.6%,88.7%,,84.4%,93.3%,27%,78.6%,73.8%
O=C1/C(=C/c2ccc(O)cc2)COc2ccc(-c3ccccc3)cc21,48.1%,27.1%,90.4%,109%,,81.7%,88.4%,53.9%,117%,60%
N/C(=N\N=C\c1cc2ccccc2[nH]1)N/N=C/c1cc2ccccc2[nH]1,93.5%,95.7%,85.9%,97.6%,,84.9%,99.2%,98.4%,103%,89.3%
O=C(O)C(/C=C/c1ccco1)=N\Nc1nc(-c2ccc(Cl)cc2)cs1,36.3%,86.4%,57.4%,42.5%,,62.1%,57.1%,46.7%,70.4%,54.3%
CCN1C(=O)N(CC)C2NC(SC)=NC21 (stereo unspecified),103%,108%,86%,97.8%,,104%,96.2%,93.1%,97.8%,99.5%
COc1ccc(C(O)c2cc3c(N)c(C(=O)Nc4cccc(OC)c4)sc3nc2C)cc1 (stereo unspecified),15.6%,2.47% (active),-2.98% (active),36.1%,,-35.4% (active),23.6%,30.8%,59%,16.2%
CC[N+](CC)(CCCC(C)[N+]1(Cc2ccccc2)C(C)=CC=C1C)Cc1ccccc1 (stereo unspecified),98.5%,44.1%,87.6%,92.6%,,68.7%,73%,90.7%,,73.3%
COc1cc(C(=O)/C=C/c2c(C)n([O-])c3ccc(Cl)cc3[n+]2=O)cc(OC)c1OC,29.6%,62.8%,60.4%,99.8%,,89.4%,60.4%,65.8%,80.8%,
CCCc1cc2c(cc1Br)OCO2,101%,100%,99.9%,106%,,99.6%,101%,95.2%,105%,85.7%
CC(C)CCSc1nc(NNC(N)=O)c(C#N)c(-c2ccccc2)n1,98.7%,115%,97.6%,99.2%,,104%,98.1%,97.6%,104%,98.7%
O=C(Nc1ccc2cc3ccc(NC(=O)NC4CCCCC4)cc3nc2c1)NC1CCCCC1,111%,82.7%,58.6%,78.9%,,107%,87.8%,63%,79%,83.7%
Clc1ccc(N2N=C(c3cccc(Nc4ccncc4)c3)CC2c2ccc3c(c2)OCO3)cc1 (stereo unspecified),-21.1% (active),3.63% (active),55.9%,80.6%,,30.9%,90.8%,-74.4% (active),-12.5% (active),31.3%
CCCCOc1ccc(/C=N/Nc2cc(C)nc3ccc(Cl)cc23)cc1,-80.3% (active),-49.8% (active),17%,20.7%,,71.8%,77.8%,-94.7% (active),-89.5% (active),20.6%
CC1(C)CCCN1CCCN1c2ccccc2Sc2ccc(Cl)cc21,50.7%,26.4%,91%,69.1%,,2.18% (active),75.6%,57.9%,72%,52.6%
COc1ccccc1OCC(=O)N1CCCCCC1,103%,95.2%,91.4%,96.2%,,100%,99.4%,93.6%,101%,89.8%
